Measurements taken from paper PMC4336329 (PLoS ONE, 2015).
The whole screen tested about 310,000 compounds, of which about 2,200 (0.71%) showed an effect of 50% or more. The effect is printed as a negative number. The sample as a whole holds a higher share of strong results than the screen did.

Biological target: human ether-à-go-go-related gene (hERG) potassium channel (human, UniProt Q12809)
Assay: primary screen, population patch clamp on CHO cells stably expressing hERG; higher = less effect of the substance

Chain of human ether-à-go-go-related gene (hERG) potassium channel (Q12809 whole entry, looked up): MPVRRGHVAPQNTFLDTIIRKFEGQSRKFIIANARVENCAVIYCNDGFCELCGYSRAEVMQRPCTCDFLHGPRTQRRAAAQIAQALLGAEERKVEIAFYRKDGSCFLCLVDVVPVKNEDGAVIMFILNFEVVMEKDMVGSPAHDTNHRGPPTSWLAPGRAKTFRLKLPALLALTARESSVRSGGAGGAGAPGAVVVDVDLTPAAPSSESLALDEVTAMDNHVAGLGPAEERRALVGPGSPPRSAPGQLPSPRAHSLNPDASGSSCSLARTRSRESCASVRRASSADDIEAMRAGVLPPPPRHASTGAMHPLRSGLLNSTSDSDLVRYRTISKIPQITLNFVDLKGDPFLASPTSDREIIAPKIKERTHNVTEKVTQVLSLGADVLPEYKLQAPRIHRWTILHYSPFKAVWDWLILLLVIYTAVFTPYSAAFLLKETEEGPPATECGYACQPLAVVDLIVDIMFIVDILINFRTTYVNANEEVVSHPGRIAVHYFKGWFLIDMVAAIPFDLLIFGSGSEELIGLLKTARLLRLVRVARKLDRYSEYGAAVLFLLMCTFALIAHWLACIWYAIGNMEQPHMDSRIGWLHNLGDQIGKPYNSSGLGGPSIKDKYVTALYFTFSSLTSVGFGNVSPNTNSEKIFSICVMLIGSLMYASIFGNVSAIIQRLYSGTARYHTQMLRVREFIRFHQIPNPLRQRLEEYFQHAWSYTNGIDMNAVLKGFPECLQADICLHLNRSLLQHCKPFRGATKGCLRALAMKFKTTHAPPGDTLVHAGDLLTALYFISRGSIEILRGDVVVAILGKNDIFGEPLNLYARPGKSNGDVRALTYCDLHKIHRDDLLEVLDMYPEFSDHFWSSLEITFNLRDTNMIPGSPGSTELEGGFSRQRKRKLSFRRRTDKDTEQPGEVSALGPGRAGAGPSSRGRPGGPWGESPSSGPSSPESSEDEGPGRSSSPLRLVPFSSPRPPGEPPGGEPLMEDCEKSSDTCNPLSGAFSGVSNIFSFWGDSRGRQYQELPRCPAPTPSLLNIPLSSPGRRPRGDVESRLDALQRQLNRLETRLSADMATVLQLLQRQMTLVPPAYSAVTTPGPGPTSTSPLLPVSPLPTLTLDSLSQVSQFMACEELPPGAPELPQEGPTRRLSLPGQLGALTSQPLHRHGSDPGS

Structure (SMILES) | hERG current change (%, negative = inhibition) at 1uM [%]
C=CCn1c(=N)c(C(=O)OCC)cc2c(=O)n3cccc(C)c3nc21 | -73.7
O=C(CN1CCN(c2ccc([N+](=O)[O-])cc2)CC1)Nc1ccccn1 | -75.8
COc1cccc(Nc2nc(Nc3ccc(Cl)c(C(=O)O)c3)nc(C)c2[N+](=O)[O-])c1 | 9.52
COc1ccc(CN2CCN(CC(=O)Nc3ccccc3C(=O)NC3CC3)CC2)cc1F | -99.6
c1ccc2c(c1)CCN(c1nc(CN3CCOCC3)nc3sc4c(c13)CCCC4)C2 | 14.5
CCCCCCOc1ccc(CN2CCN(C)CC2)cc1 | -0.56
O=C(NN=C1C2CC3CC(C2)CC1C3)c1ccncc1 | -0.112
Cc1sc2ncnc(NC3CCN(Cc4ccccc4)CC3)c2c1C | -56.9
CCOCCCn1c(=N)c(S(=O)(=O)c2ccccc2)cc2c(=O)n3cc(C)ccc3nc21 | 11.3
COc1cccc(Cn2c(NCC(C)C)nc3c2c(=O)n(C)c(=O)n3C)c1 | -7.04
CCN(CC)S(=O)(=O)c1cccc(C(=O)Nc2ccc(C#N)cc2)c1 | -74
Cc1ccccc1NS(=O)(=O)c1ccc(OCC(=O)NCc2ccccn2)cc1 | 3.12
O=c1cc(CN2CCN(C/C=C/c3ccccc3)CC2)c2cc(O)ccc2o1 | -86
C/C(=N/NC(=O)c1cccnc1)C1=C(O)CC(C)(C)CC1=O | 18.4
COc1ccc(-c2nc(NCCCN(C)C)c3ccccc3n2)cc1.Cl | 3.72
O=C(NCC1CCN(C(=O)c2cccc([N+](=O)[O-])c2)CC1)c1cccc([N+](=O)[O-])c1 | -5.98
C=CCN(CC=C)CCOc1ccc(C)cc1[N+](=O)[O-].O=C(O)C(=O)O | -62.5
CC(=O)c1ccc(-n2ccnc2)cc1 | 7.14
CC1CCN(CCCNC(=O)C2CCC(CNS(=O)(=O)c3ccccc3)CC2)CC1 (stereo not drawn) | 16.3
Cc1cc(C(=O)Nc2ccc(C(=O)O)cc2)c(-c2ccccc2)o1 | -3.53
COc1ccc(C2=NOC(C(=O)N3CCN(C(=O)c4ccco4)CC3)C2)cc1OC (stereo not drawn) | 15.8
C=CCN1N=C(c2ccc(Cl)s2)CSC1=O | 22.3

Structure (SMILES) | hERG current change (%, negative = inhibition) at 1uM [%]
COc1cccc(CNC23CC4CC(CC(C4)C2)C3)c1OCc1ccccc1.Cl | 3.29
Nc1nc(N2CCOCC2)nc2ccccc12 | -8.34
CN(CC#CCC(c1ccccc1)c1ccccc1)C(C)(C)C.Cl | -56.4
C=C1CC2C3CC[C@@]4(OCOC45COCO5)[C@@]3(C)C(O)CC2[C@@]2(C)CCC(=O)C=C12 (stereo partly drawn) | 13.6
Cn1c(=O)c2c(nc(N3CCCC3)n2C)n(C)c1=O | 12.6
CN(C)c1ccc(/C=C(\NC(=O)c2ccccc2)C(=O)NCCCn2ccnc2)cc1 | 9.45
CCN(CC)CCNC(=O)c1ccc(NC(=O)c2cc(-c3ccco3)nc3ccccc23)cc1 | 9.15
COc1ccc(Cl)cc1NC(=O)C(C)N1CCN(C/C=C/c2ccccc2)CC1.O=C(O)C(=O)O (stereo not drawn) | -14.3
O=c1cc(CN2CCN(S(=O)(=O)/C=C/c3ccccc3)CC2)c2ccc(O)cc2o1 | -29.8
C[C@@H](C(=O)Nc1ccc2ccccc2c1)[C@@H]1C[C@@]1(C)[C@@H](NC(=O)OCc1ccccc1)c1ccccc1 | 14.3
Oc1c(Br)cc(/C=N/n2c(-c3ccccc3)n[nH]c2=S)c(Br)c1O | 17.1
Fc1ccc(-c2[nH]ncc2CN2CCN(c3ccc(F)cc3)CC2)cc1 | -0.0709
COc1cccc(CN2CCCC(C(=O)c3ccc4c(c3)OCO4)C2)c1OC (stereo not drawn) | -25.3
COc1ccc(Nc2nc(N3CCN(C)CC3)nc3ccccc23)c(OC)c1 | -76.6
COc1ccc(-n2c(SCC(=O)Nc3nccs3)nnc2-c2ccccc2)cc1 | 13.9
Cc1ccc(S(=O)(=O)N(C)Cc2ccc(-c3nnc4n3CCC4)cc2)cc1 | 0.889
CC(C(=O)O)N1CCCCC1.Cl (stereo not drawn) | -4.62
COc1cc(S(=O)(=O)N2CCN(C)CC2)ccc1Cl | 14.8
CCCCCCCCCCCCOC1OC(CO)C(O)C(O)C1NC(C)=O (stereo not drawn) | 4.7
CN1CCN(C(=O)c2ccc(Oc3ccc([N+](=O)[O-])cc3)cc2)CC1 | -11.7
CC(C)(C)c1ccc(-n2ncc3c2CCCC3NC(=O)c2csnn2)cc1 (stereo not drawn) | 9.11
Cc1ccc(-c2csc(N(CCCN3CCOCC3)C(=O)c3ccco3)n2)cc1.Cl | -4.11

Structure (SMILES) | hERG current change (%, negative = inhibition) at 1uM [%]
O=C(NO)c1ccc(C(=O)N(C2CCCCC2)C2CCCCC2)cc1 | 3.06
CC(C)=CCN1CCN(Cc2cccn2-c2nccs2)CC1CCO (stereo not drawn) | -1.62
CC(Sc1ccc(Cl)cc1)C(=O)Nc1ccccc1-c1ccccc1 (stereo not drawn) | 17.4
O=C(O)C(=O)O.O=C(c1ccccc1)N1CCN(Cc2ccccc2)CC1 | 2.81
CCOc1ccc(CN2CCN(C3CCC3)CC2CCO)cc1 (stereo not drawn) | 3.11
CCc1ccc2[nH]c(=O)c(CN(CCN(CC)CC)C(=O)Nc3ccccc3OC)cc2c1 | -50.7
COc1ccccc1/C=C/C=N/NC(=O)c1cccs1 | 16.1
COc1c(C)cc(S(=O)(=O)NCc2ccccn2)c(C)c1C | 9.43
Cc1cc(Br)ccc1OCCOCCN1CCCC1.O=C(O)C(=O)O | -9.41
NC(=S)Nc1cccc2cc3ccccc3cc12 | 0.594
Cc1cc(C(=O)NC2=NCCS2)cs1 | -13
CN(C)CCOc1ccc2c(c1)Sc1ccccc1CC2=O.Cl | -18.3
Cc1cc(C)cc(N(C(=O)c2csnn2)C(C(=O)NC2CCCCC2)c2ccccn2)c1 (stereo not drawn) | 11.5
CSc1nc(C)c2c(n1)N(c1ccc(F)cc1)CC2 | 20.1
c1ccc(C(c2nnnn2Cc2ccco2)N2CCN(c3nc4ccccc4s3)CC2)cc1 (stereo not drawn) | 8.1
CSCCC(NS(=O)(=O)c1ccccc1F)C(=O)NCCCn1nc(C)cc1C (stereo not drawn) | -1.95
O=C(CSc1n[nH]c(-c2cccnc2)n1)Nc1ccccc1[N+](=O)[O-] | 11.9
NC(=O)C1CCCc2c1n(Cc1ccccc1)c1ccccc21 (stereo not drawn) | 9.63
O=C(c1ccco1)N1CCN(C(=O)c2ccc(-c3ccccc3Cl)o2)CC1 | -13.8
COc1ccc(/C=C2\N=C3CCCCCN3C2=O)cc1OC | 14.8
CCOC(=O)c1cnc2ccc(OC)cc2c1NCCc1ccc(OC)c(OC)c1 | -69.5
Nc1nc(CN2CCN(c3ccccn3)CC2)nc(Nc2ccc(Cl)cc2)n1 | -56.2

Structure (SMILES) | hERG current change (%, negative = inhibition) at 1uM [%]
CCOc1ccc2[nH]c3c(N4CCN(C(=O)c5ccco5)CC4)ncnc3c2c1 | -3.41
Cc1cc(C)c(CN2CCC(n3nccc3NC(=O)c3ccccc3Cl)CC2)cc1C | 1.2
O=C(/C=C/c1ccc(F)cc1)N1CCN(c2ncccn2)CC1 | 18.1
COC(=O)c1cc(S(=O)(=O)Nc2ccc(C)c(F)c2)c[nH]1 | -3.6
O=C(CCC(=O)N1CCOc2ccc(Cl)cc21)NCCCN1CCC(Cc2ccccc2)CC1 | -64.7
O=C(CN1CCCCC1)Nc1ccccc1Cl | 13.9
Cc1csc(Sc2ccc(S(=O)(=O)N3CCCC3)cn2)n1 | -2.28
Cc1nc2sc(C(c3cccs3)N3CCN(c4ccccc4)CC3)c(O)n2n1 (stereo not drawn) | 5.92
COc1ccccc1C(=O)Nc1ccnn1C1CCN(CCCC2CCCC2)CC1 | -93.2
CC(C)(C)Sc1ccc([N+](=O)[O-])cc1C(=O)Nc1ccncc1 | 0.86
CC1CN(C(=O)c2c([N+](=O)[O-])cnn2C)CC(C)O1 (stereo not drawn) | 1.78
O=C(C[n+]1ccc(C(=O)N/N=C/c2ccc(Br)cc2)cc1)c1ccccc1.[Br-] | -32.5
Cc1ccc(C#CC[N+]2(CC#Cc3ccc(C)cc3)CCCCC2)cc1.[Br-] | -51.8
COc1cccc(CC2(CO)CCCN(Cc3cc(F)ccc3-n3cccn3)C2)c1 (stereo not drawn) | -85.1
COc1ccc(NC(=O)NCCN2CCN(c3cc(OC)ccc3OC)CC2)cc1 | 13.5
O=C(O)C(=O)O.OCc1ccccc1OCCCN1CCC(Cc2ccccc2)CC1 | -65.9
Cc1ccc(C)c(COc2coc(CN3CCN(C(=O)c4ccco4)CC3)cc2=O)c1 | -95.9
CCN(CC)CCNC(=O)c1cc(-c2ccco2)nc2ccccc12.Cl | -55
O=c1c2c(nc3n1CCS3)c1cc(F)ccc1n2Cc1cc(=O)n2cc(Cl)ccc2n1 | 10.3
O=C(O)CC(c1cccc(O)c1)N1Cc2ccccc2C1=O (stereo not drawn) | 12
Cc1cccc(NC(=O)CSc2nnnn2C)n1 | 12.6
